Hits are enriched below; roughly 0.84% of the tested compounds scored in any of these assays.
PPARg SRC2 recr: agonists of SRC-2 recruitment by human PPARgamma; P37231; PPARgamma LBD-SRC-2 recruitment, biochemical; activation, % at 8 µM; 0.34% of 200,000 active; AID 1032; in the data active means activation above about 22%;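 further: 0% = vehicle and 100% = reference agonist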
Target sequence (P37231 whole entry, looked up, the tested form may be a part): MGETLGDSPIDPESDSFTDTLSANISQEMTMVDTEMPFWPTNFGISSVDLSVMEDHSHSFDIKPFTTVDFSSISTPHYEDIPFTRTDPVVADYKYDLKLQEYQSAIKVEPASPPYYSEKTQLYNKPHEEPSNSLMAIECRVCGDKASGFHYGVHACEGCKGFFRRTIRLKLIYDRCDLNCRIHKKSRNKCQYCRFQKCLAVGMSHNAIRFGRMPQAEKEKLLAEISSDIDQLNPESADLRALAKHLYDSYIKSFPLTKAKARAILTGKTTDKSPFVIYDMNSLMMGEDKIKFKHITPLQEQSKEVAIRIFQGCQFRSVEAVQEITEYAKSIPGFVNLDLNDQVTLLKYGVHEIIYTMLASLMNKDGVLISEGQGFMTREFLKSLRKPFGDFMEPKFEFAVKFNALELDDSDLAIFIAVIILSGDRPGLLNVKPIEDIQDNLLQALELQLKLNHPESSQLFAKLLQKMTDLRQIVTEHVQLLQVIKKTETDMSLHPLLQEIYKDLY
PPARg SRC1 recr: PPARgamma-driven SRC-1 recruitment agonism | P37231 | PPARgamma-SRC-1 coactivator recruitment biochemical assay | activation, % at 8 µM | 0.41% of 200,000 active | AID 631; in the data active means activation above about 19%;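 further: 0% = DMSO and 100% = reference agonist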
TR-FRET SRC-2 ct: TR-FRET artefact, counter-screen to PPARgamma/SRC-2 agonist assay; TR-FRET ratio at 8 µM; 0.4% of 200,000 active; active compounds read high; AID 1049
PPARg SRC-3 ag: agonists of human PPARgamma SRC-3 coactivator recruitment; biochemical PPARgamma/SRC-3 coactivator recruitment assay; activation, % at 8 µM; 0.26% of 200,000 active; in the data active means activation above about 23%;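 further: 0% = DMSO and 100% = reference agonist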
SRC3 TRFRET art: flags TR-FRET format artefacts in PPARgamma SRC-3 recruitment agonist screen; TR-FRET artefact counter-screen, PPARgamma/SRC-3 format; active compounds read high; TR-FRET ratio at 8 µM; 0.39% of 99,000 active; AID 1048
SRC1 TRFRET art: TR-FRET artefact, counter-screen to PPARgamma/SRC-1 agonist assay; TR-FRET detection artefact counter-screen, emission ratio; active compounds read high; TR-FRET ratio at 8 µM; 0.34% of 99,000 active; AID 1051; in the data active means TR-FRET ratio above about 2300
* = called active by the depositor; · = no result given. Unless noted, no stated cut-off is given here; in the data, active means TR-FRET ratio above about 2000; inactive means the rest.

SMILES	PPARg SRC2 recr	PPARg SRC1 recr	TR-FRET SRC-2 ct	PPARg SRC-3 ag	SRC3 TRFRET art	SRC1 TRFRET art
COc1ccc(C(=O)NCC(=O)N=Nc2c(O)n(Cc3ccccc3)c3ccccc23)cc1OC	34*	1	2099*	6	1814	2056
Cc1ccc(OCCn2cc(C(=S)N3CCCC3)c3ccccc32)cc1C	2	16	2180*	9	·	·
CC(/C=N/NC(=O)NC1CCCCC1)=C\c1ccccc1	7	-1	2081*	2	1722	2009
COc1cc(OC)c(-c2c3cc(O)c(=O)cc-3oc3cc(O)c(O)cc23)cc1OC	8	1	1611	3	1808	2053
Cc1cccc(NC(=O)C2CCN(S(=O)(=O)c3c(C)[nH]c(=O)[nH]c3=O)CC2)c1	5	6	1997*	4	1709	1982
CCOC(=O)c1ccccc1NC(=O)c1cn(-c2ccc(C)c(C)c2)c(=O)c2ccccc12	130*	-1	3144*	9	1904	1817
COc1ccc(-c2sc(NC(C)=O)nc2-c2ccccc2)cc1	-3	4	1610	5	1517	1702
CCn1c(=O)cc(OCC(=O)Nc2cccc(C)n2)c2ccccc21	6	-2	1437	-8	·	·
Fc1ccc(Nc2nc(Oc3ccc4c(c3)OCO4)nc(N3CCOCC3)n2)c(F)c1	-6	-5	1301	-8	·	·
Cc1[nH]nc2c1C(c1ccsc1C)C(C#N)=C(N)O2 (stereo not drawn)	-1	2	1409	-5	·	·
CNc1cnn(-c2ccc(C)cc2)c(=O)c1Cl	-2	-4	1515	9	·	·
CCC(=O)N(Cc1ccco1)c1nc(C(=O)Nc2ccc(Cl)cc2)c(C)s1	19	14	1971*	3	1762	2016
COc1ccccc1C(=O)NCC(=O)OCC(=O)c1ccc2c(c1)-c1ccccc1C2	16	4	1874	8	2088*	1947
CCOc1ccc(N2C(=O)CC(NCc3ccc(F)cc3)C2=O)cc1 (stereo not drawn)	-4	-8	1475	4	·	·
Cc1cc(/C=C2/C(=O)N(C)C(=S)N2C)c(C)n1C1CC1	22*	3	1763	-1	1564	1884
CC(C)(C)c1ccc(OCc2ccc(C(=O)N3CCOCC3)o2)cc1	25*	-2	2010*	3	1710	1474
O=C(CSc1nnc(-c2ccc(F)cc2)c2ccccc12)Nc1c(F)cccc1F	17	8	1603	-1	1547	1814
CCOC(=O)c1ccc(NC(=O)CCc2nc(-c3ccc(C)cc3)no2)cc1	35*	-2	2077*	8	·	·
CC(=O)c1ccc(NC(=O)COC(=O)c2ccccc2N=Nc2ccc(N(C)C)cc2)cc1	9	9	1674	4	1886	2419*
O=C1c2cccc(OCC(=O)N3CCCc4ccccc43)c2CCN1Cc1ccccc1	1	24*	1628	-3	1467	1537
Cc1c(O)c(CN2CCCC2)cc2c1oc(=O)c1ccccc12	2	3	1591	-3	·	·
COc1cccc(C(=O)Nc2ccc(-c3nc4ccccc4o3)c(O)c2)c1	9	3	2264*	-5	·	·
CC1(C)CC(=O)c2cc3c(N)c(C(=O)NCc4ccccc4)sc3nc2C1	-4	0	1548	-8	·	·
S=C(c1ccc(-c2cccc(Cl)c2)o1)N1CCCCC1	13	-10	1774	8	1800	2350*
COc1ccc2cc(C(c3nnnn3CCc3ccccc3)N3CCC(O)CC3)c(=O)[nH]c2c1 (stereo not drawn)	3	-3	1431	4	·	·
SMILES	PPARg SRC2 recr	PPARg SRC1 recr	TR-FRET SRC-2 ct	PPARg SRC-3 ag	SRC3 TRFRET art	SRC1 TRFRET art
COc1ccccc1CC(=O)Nc1ccc([N+](=O)[O-])cc1O	6	6	1668	7	1594	1860
O=C(c1ccccc1)c1cnc(-c2ccc(Cl)cc2)s1	-6	29*	1816	-1	·	·
Cc1ccc(-n2c(C)cc(C(=O)COc3c(CO)cc(F)cc3CO)c2C)cc1C	22*	0	1818	5	1503	2057
O=C(Nc1nccc(-c2cccs2)n1)c1cccs1	4	-2	1536	3	·	·
COc1ccc(C2(CNC(=O)/C=C\c3ccco3)CCCC2)cc1OC	2	41*	1498	-5	·	·
Cc1ccccc1C(=O)N/N=C1/SCC(=O)N1Cc1ccc2c(c1)OCO2	-1	6	1581	3	1705	1578
COc1ccc(C2Oc3ccccc3C3=C2C(c2cccs2)n2ncnc2N3)cc1 (stereo not drawn)	-4	0	1591	-8	·	·
Cc1ccc(-c2[nH]c3ccccc3c2SCCNC(=O)c2cc3ccccc3oc2=O)cc1	4	7	1384	6	1709	1683
Cc1cc(Cl)ccc1Oc1ncnc2oc(-c3ccccc3)cc12	10	5	1479	62*	·	·
Cn1c(C(=O)N2CCOCC2)cnc1Sc1ncc(C(F)(F)F)cc1Cl	22*	-1	1743	10	·	·
COC(=O)c1ccccc1NC(=O)Cc1nc(-c2ccccc2)sc1-c1ccc(C)cc1	-6	7	1651	4	2243*	1833
Cc1cc(C)c(S(=O)(=O)NCc2ccc3c(c2)cc(C)n3C)c(C)c1	-3	10	2083*	11	·	·
CC1CN(c2ccc(C(=O)c3ccccc3C(=O)O)cc2[N+](=O)[O-])CC(C)O1 (stereo not drawn)	-1	12	1551	5	1572	1877
Cn1cccc1-c1nc2ccc(NC(=O)c3ccccc3)cc2[nH]1	26*	1	1614	7	·	·
CNC(=O)CSc1nc2c(c(=O)n(C)c(=O)n2C)n1Cc1ccc(C)cc1	11	4	1582	7	·	·
O=C(CCC1CCCN(C(=O)C2=CCCCC2)C1)N1CCN(c2ccccn2)CC1 (stereo not drawn)	-3	25*	1611	3	1738	1823
O=C(c1ccco1)N1CCN(C(=O)c2cc(-c3ccncc3)nc3ccc(Br)cc23)CC1	5	9	1679	15	·	·
CCOC(=O)c1sc(=NC(=O)c2cccs2)n(C)c1C	10	2	1596	-1	1752	1624
CC(=O)Nc1cc(-c2ccccc2)nn1Cc1ccc(Cl)cc1	13	2	1595	2	·	·
COC(=O)c1cccc(NC2CC(=O)N(c3ccc(OC)c(OC)c3)C2=O)c1 (stereo not drawn)	6	18	1810	5	1521	2727*
COc1ccc2c(-c3ccccc3)cc(SCC(=O)NC(N)=O)nc2c1	9	-4	1589	33*	4477*	1656
CCOc1ccc(-c2nn(-c3ccccc3)cc2/C=C2\SC(N)=NC2=O)cc1C	3	-1	1581	29*	·	·
COc1cc(C(=O)NNC(=S)NCc2ccco2)cc(OC)c1OC	10	5	1444	5	1555	1730
C=CCOC(=O)C1=C(C)NC(SCC)=C(C#N)C1c1ccc(Cl)cc1 (stereo not drawn)	-9	3	1350	10	·	·
CCOc1ccc(NC(=O)CCC(=O)c2ccc(-c3ccccc3)cc2)cc1	-1	2	1809	-1	1630	1866
O=C(CP(=O)(O)CC(=O)c1ccccc1)c1ccccc1	1	2	1557	4	1661	1869
N#Cc1ccccc1Sc1ccccc1C(=O)OCc1nnc(-c2ccccc2)o1	-3	6	2002*	-2	·	·
COc1ccc(/C=C(/C#N)C(=O)Nc2ccccc2C)cc1C(=O)O	-1	5	1715	4	1518	1970
CC(C)C(C)(C#N)NC(=O)CSc1nnc(-c2ccncc2)n1Cc1ccccc1 (stereo not drawn)	11	7	1578	8	·	·

Bioassay records: PubChem, The Scripps Research Institute Molecular Screening Center
